According to PubChem BioAssay (NCI):
About 83,000 compounds went through this panel and 20% of them were active in at least one assay; those are over-represented in the sample as a whole.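 Percent growth is the endpoint: 0 to 100 indicates growth inhibition (40 means 60% inhibition), 0 means no net growth, and negative values indicate cell death.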 Activity calls are given as the source filed them. How the source made its calls: active means growth percent below 10; inactive means the rest.

What was measured:
Assay in all cases: NCI-60 one-dose screen, 48 h (100 = growth as untreated, 0 = no growth, -100 = all killed)
Conditions in all cases: 10 µM unless noted
[1] = system: SR leukemia
[2] = system: RPMI-8226 leukemia
[3] = system: OVCAR-8 ovarian
[4] = system: OVCAR-5 ovarian
[5] = system: OVCAR-4 ovarian
[6] = system: SK-OV-3 ovarian
[7] = system: IGROV1 ovarian
[8] = system: OVCAR-3 ovarian
[9] = system: HS 578T breast
[10] = system: NCI/ADR-RES ovarian
[11] = system: T-47D breast
[12] = system: BT-549 breast
[13] = system: MDA-MB-435 melanoma
[14] = system: SW-620 colon
[15] = system: MCF7 breast
[16] = system: HCT-116 colon
[17] = system: HCC-2998 colon
[18] = system: KM12 colon
[19] = system: MDA-MB-468 breast

Measured: growth

COc1cc2oc(-c3cccc(NC(=O)[C@H](CC(N)=O)NC(=O)OC(C)(C)C)c3)cc(=O)c2c(OC)c1OC
inactive: [1] 58.4% | [2] 69.3% | [3] 73.3% | [4] 95.5% | [5] 94.6% | [6] 140% | [7] 96.9% | [8] 105% | [9] 83.1% | [10] 102% | [11] 65.7% | [12] 82.6% | [13] 97.2% | [14] 94.5% | [15] 71.8% | [16] 89.3% | [17] 100% | [18] 87.1% | [19] 82.7%

CC(/C=C1\SC(=S)N(CCCC(=O)NC(CC(C)C)C(=O)O)C1=O)=C\c1ccccc1 (centres undefined)
inactive: [1] 101% | [2] 77.6% | [3] 87.5% | [4] 111% | [5] 99.8% | [6] 106% | [7] 109% | [8] 91.3% | [9] 97.5% | [10] 94.1% | [11] 89.7% | [12] 78% | [13] 94.8% | [14] 112% | [15] 82.1% | [16] 71% | [17] 108% | [18] 57.9% | [19] 86.7%

COc1cc2oc(-c3cccc(NC(=O)[C@H](Cc4ccccc4)NC(=O)OC(C)(C)C)c3)cc(=O)c2c(OC)c1OC
inactive: [1] 22.5% | [2] 22.7% | [3] 26.7% | [4] 80.8% | [5] 41.4% | [6] 78.7% | [7] 32.7% | [8] 36.3% | [9] 16.4% | [10] 29.6% | [11] 38.7% | [12] 28.7% | [13] 61.9% | [14] 43.3% | [15] 22.1% | [16] 15.1% | [17] 69.6% | [18] 19.5% | [19] 41.8%

CN(C)c1ccnc(CNCCSC2(c3ccccc3)c3ccccc3C=Cc3ccccc32)c1
inactive: [5] 16.8% | [7] 11.1%
active: [1] -52.6% | [2] -48% | [3] -45.1% | [4] 1.39% | [6] 6.47% | [8] -58.6% | [9] -34% | [10] -61.6% | [11] -32% | [12] -47.1% | [13] -86.3% | [14] -76.1% | [15] -75.8% | [16] -38.8% | [17] -77.3% | [18] -61% | [19] -55.3%

Cc1ccc2c(c1)nc(-c1ccccc1)n2CC(=O)N=Nc1c(O)[nH]c2ccc(Br)cc12
active: [1] 0.421% | [2] -1.7% | [3] -67.2% | [4] -20.2% | [5] -49.3% | [6] -32% | [7] -78% | [8] -75.2% | [9] -5.01% | [10] -69.6% | [11] -46% | [12] -72.1% | [13] -33.4% | [14] 2.54% | [15] -69.7% | [16] -91.7% | [17] -72% | [18] -46% | [19] -78.4%

COc1ccc2[nH]cc(-c3nnc(N)nc3-c3c[nH]c4ncc(Br)cc34)c2c1
inactive: [1] 67.8% | [2] 76.8% | [3] 82.5% | [4] 97.9% | [5] 96.6% | [6] 76.2% | [7] 48.3% | [8] 104% | [9] 70.1% | [10] 97.9% | [11] 53.8% | [12] 93% | [13] 102% | [14] 88.8% | [15] 62.2% | [16] 75.2% | [17] 110% | [18] 91.4% | [19] 79.9%

Cc1ccc([C@H]2C(C(=O)c3ccc(Cl)cc3)C3(N[C@@H]2c2ccccc2)C(=O)Nc2ccccc23)cc1 (some centres undefined)
inactive: [1] 23.3% | [3] 66% | [4] 52.2% | [5] 49.4% | [6] 53.2% | [7] 59.4% | [8] 37.3% | [9] 60.3% | [10] 35.4% | [11] 14.3% | [12] 50.7% | [13] 26.8% | [14] 29.9% | [15] 16% | [16] 14% | [17] 23.7% | [18] 25.9%
active: [2] 6.4% | [19] 1.9%

CC(=O)c1c(N)c(C#N)cn1-c1ccc(Cl)cc1Cl
inactive: [1] 90.8% | [2] 105% | [3] 98.2% | [4] 100% | [5] 106% | [6] 89.1% | [7] 96.5% | [8] 120% | [9] 110% | [10] 108% | [11] 95.1% | [12] 104% | [13] 102% | [14] 102% | [15] 100% | [16] 99.1% | [17] 114% | [18] 95.8% | [19] 97.1%

CN(C)c1nc(NCCNS(=O)(=O)c2ccc(C(=O)/C=C/c3ccc(F)cc3)cc2)nc(Nc2ccc(F)cc2)n1
active: [1] -34.5% | [2] -15.4% | [3] -96.2% | [4] -97.4% | [5] -82% | [6] -0.953% | [7] -84.6% | [8] -97.4% | [9] -11.3% | [10] -91.6% | [11] -42.1% | [12] -88.7% | [13] -92.6% | [14] -95.3% | [15] -82.8% | [16] -86.8% | [17] -95.9% | [18] -93.6% | [19] -82.8%

Cc1ccc(NC(=O)[C@]23CCC(C)(C)CC2C2=CCC4[C@@]5(C)C[C@@H](O)[C@H](O)[C@@](C)(CO)C5CC[C@@]4(C)[C@]2(C)CC3)cc1 (some centres undefined)
active: [1] -11.8% | [2] -29.1% | [4] 6.37% | [12] 0.29% | [15] 4.26% | [16] 6.55% | [17] -6.83% | [18] -22.3% | [19] 0.813%
inactive: [3] 44.9% | [5] 38.7% | [6] 28.4% | [7] 54.3% | [8] 41.2% | [9] 32.4% | [10] 31.4% | [11] 10.4% | [13] 26.2% | [14] 40.1%

Cc1ccc(C2CC(c3ccc(S(=O)(=O)NCCNc4nc(Nc5ccc(F)cc5)nc(N(C)C)n4)cc3)=Nc3c(N)nc(N)nc3N2)cc1 (centres undefined)
inactive: [3] 52% | [4] 92.6% | [5] 53.2% | [6] 101% | [7] 69.8% | [8] 67.5% | [9] 65.2% | [10] 88.9% | [11] 53% | [12] 58% | [13] 55.2% | [14] 54.1% | [15] 18.7% | [16] 27.2% | [17] 32.4% | [18] 40.9%
active: [1] -6.57% | [2] 6.3% | [19] -12.8%

O=C(NN1C(=O)/C(=C/C=C/c2ccc([N+](=O)[O-])o2)SC1=S)c1cccc(O)c1
active: [1] 2.86% | [2] -10.1% | [3] -80.3% | [4] -98.5% | [5] -100% | [6] -80.9% | [7] -97.9% | [8] -100% | [9] -14.6% | [10] -32.1% | [11] -44.1% | [12] -96% | [13] -93.3% | [14] -71.1% | [15] -61.9% | [16] -77.1% | [17] -94.8% | [18] -92.6% | [19] -73.4%

O=c1oc2ccccc2cc1-c1csc(N2N=C(c3ccccc3)CC2c2ccc(N3CCOCC3)cc2)n1 (centres undefined)
inactive: [1] 94.5% | [2] 102% | [3] 104% | [4] 132% | [5] 105% | [6] 69.9% | [7] 123% | [8] 117% | [9] 105% | [10] 105% | [11] 91.6% | [12] 118% | [13] 110% | [14] 106% | [15] 86.5% | [16] 109% | [17] 121% | [18] 103% | [19] 99.7%

COc1ccc(/C=C/c2nc3ccccc3n3c(-c4ccc(Cl)cc4)nnc23)cc1
inactive: [1] 60.1% | [2] 81.4% | [3] 92.7% | [4] 102% | [5] 81% | [6] 98.4% | [7] 66.8% | [8] 99% | [9] 96.2% | [10] 94.4% | [11] 80.6% | [12] 114% | [13] 96.1% | [14] 99.2% | [15] 73.1% | [16] 88.3% | [17] 110% | [18] 93.1% | [19] 106%

C=C1CCC2C3(C)COC(c4ccccc4F)OC3CCC2(C)C1CC(O)C1=CCOC1=O (centres undefined)
inactive: [1] 30.9% | [2] 10.7% | [4] 74.9% | [5] 50.3% | [6] 110% | [7] 51.4% | [8] 31.1% | [9] 78.3% | [11] 42.1% | [13] 27.5% | [15] 15.2% | [17] 36.7% | [18] 45.3% | [19] 63.9%
active: [3] -11.4% | [10] 5.4% | [12] -18.8% | [14] -6.12% | [16] -59.4%

C=C1CCC2C3(C)COC(c4ccco4)OC3CCC2(C)C1CC(Sc1ccccc1)C1=CCOC1=O (centres undefined)
active: [2] 3.83% | [3] 4.17% | [10] -17.6% | [12] 5.74%
inactive: [1] 17.1% | [4] 60.9% | [5] 70.2% | [6] 141% | [7] 69.2% | [8] 37% | [9] 114% | [11] 77.3% | [13] 54.1% | [14] 34.8% | [15] 23.1% | [16] 12% | [17] 57% | [18] 71.9% | [19] 17%
